The source made the active and inactive calls. Entries that show only a call come without a potency. Calls follow the shape of the dose curve; as a rule, active = well fitted curve in the direction sought with a large enough effect; inconclusive = small, poorly fitted or top-dose-only effect, or another doubt; inactive = no such curve, though single readings can be large or run the other way. Residues, ends and D or L forms follow the SMILES beside them. *: point of attachment. Cbz = O=C(OCc1ccccc1)*
Test: Validation qHTS assay for inhibitors of Activation Induced Cytidine Deaminase (AID): UDG Counterscreen signal (AID 1347427)
Settings: biochemical UDG counterscreen, fluorescence signal; series mostly up to 115 µM
Summary of the method: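 Counterscreen read of UDG activity (2 U/mL, 4/3x) in the FRET deamination format with AID (1 uM, 4/3x), DJC20/DJC23 substrates (250 nM, 4x), 4 h at room temperature. NaOH stop, fluorescence at 560 ex/665 em.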

| SMILES | Potency |
| --- | --- |
| C[C@H](O)C(=O)C1=Nc2c(nc(N)[nH]c2=O)NC1 | inactive |
| N#CC(C#N)=C(N)/C(C#N)=C/c1ccc(O)cc1 | inactive |
| c1ccc(C2CN3CCSC3=N2)cc1 (stereo not given) | inactive |
| OC[C@H]1O[C@H](n2cnc3c(N[C@H]4CCC[C@@H]4O)ncnc32)[C@H](O)[C@@H]1O | inactive |
| COc1ccc(-c2ccc(N)[n+](CCCC(=O)O)n2)cc1 | inactive |
| OC[C@H]1NC[C@@H](O)[C@@H]1O | inactive |
| c1ccc2c(c1)CC(N1CCN(c3cccc4c3OCCO4)CC1)C2 | inactive |
| OC1(c2ccc(Cl)cc2)CCN(Cc2c[nH]c3ccccc23)CC1 | inactive |
| CC(C)[C@H](NC(=O)OCc1ccccc1)C(=O)N[C@H](C=O)Cc1ccccc1 (Cbz-Val-Phe-aldehyde) | inactive |
| COc1cccc(OC)c1OCCNCC1CSc2ccccc2O1 (stereo not given) | inactive |
| Cc1nc(N=Nc2cc(S(=O)(=O)O)c3cc([N+](=O)[O-])cc(S(=O)(=O)O)c3c2)c(COP(=O)(O)O)c(C=O)c1O | inactive |
| O=[N+]([O-])c1cccc2cn[nH]c12 | inactive |
| CN(CC[C@@H](Oc1ccc(C(F)(F)F)cc1)c1ccccc1)CC(=O)O | inactive |
| Nc1ccc(CCNc2ncnc3c2ncn3C2OC(CO)C(O)C2O)cc1 (stereo not given) | inactive |
| NC(Cc1cccc(-c2ccccc2CP(=O)(O)O)c1)C(=O)O (stereo not given) | inactive |
